An excerpt weighted towards active compounds, which were near 1.4% of everything screened.
AF4-AF9 inh – blocks AF4 peptide binding to human AF9; P42568; AlphaScreen, biotin-AF4 peptide binding to FLAG-AF9; inhibition, % at 10 µM; hit rate 0.47% among 350,000; AID 651704;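 active means every replicate reaching a set inhibition limit, whatever the replicate mean, cut at about 25% in these data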;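 further: 0% = plate neutral control median and 100% = total signal loss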
RAD54 branch – blocks human RAD54 Holliday junction branch migration. Q92698. FAM/BHQ fluorescence. inhibition, % at 10.4 µM. hit rate 0.14% among 360,000. AID 602329;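 active means mean normalized replicate activity at least 40 and at least half of replicates scoring 40 or more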;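 further: 0% = median of neutral control wells and 100% = median of positive control wells; inhibitors cause a drop in the FAM fluorescence signal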
PGC1a acetyl inh – modulators of PGC1a acetylation; U2OS PGC1a acetylation, AlphaScreen anti-acetyl-lysine; with virally co-expressed GCN5 acetyltransferase; inhibition, % at 15.6 µM; hit rate 0.17% among 350,000;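 active means every replicate shows inhibition of at least 40%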;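 further: 0% = neutral control wells and 100% = positive control wells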
GSIS activator – GLuc luminescence reporter in INS-1E cells, primary screen for activators of glucose-dependent secretion of insulin; activation, % at 16.6 µM; AID 743287; hit rate 0.61% among 370,000; INS-1E GLuc reporter insulin secretion, 2-3 h;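 active means lowest replicate activation of at least 40%, so every replicate reaches that level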;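 further: 0% = median of neutral control wells and 100% = median of IBMX positive control wells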
RAD52 anneal inh – inhibitors of human RAD52 DNA annealing; recombinant RAD52 DNA annealing, FRET fluorescence; inhibition, % at 18.7 µM; hit rate 0.46% among 360,000;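 active means every replicate showing at least 50% inhibition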
ERAP1 inh – ERAP1 (human) enzyme inhibition; Q9NZ08; recombinant ERAP1, Leu-AMC fluorescence, 60 min; inhibition, % at 10.7 µM; hit rate 0.15% among 340,000; AID 652197;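 active means mean replicate inhibition of at least 30%, or all replicates individually reaching that 30% level; inactive means mean below 30% and not every replicate reaching it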;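 further: 0% = neutral control wells and 100% = L-leucinethiol positive control wells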
* hit, by the source's call; ? = inconclusive; . = no result given; ! = not confirmed by another sample.

SMILES	AF4-AF9 inh	RAD54 branch	PGC1a acetyl inh	GSIS activator	RAD52 anneal inh	ERAP1 inh
COCC(=O)N1CC2(C1)[C@@H](c1ccc(C3=CCCC3)cc1)[C@H](CO)N2C(=O)COC	-3	.	-1	14	-28	1
COc1cc(O)c(C(CC(=O)N2CCCC(C)C2)c2ccc(N(C)C)cc2)c(OC)c1 (stereo not drawn)	19	-4	-9	-14	-12	.
O=C(Nc1ccc2c(c1)OCO2)N[C@H]1CC[C@H](CCNC(=O)C2CCCC2)O[C@@H]1CO	3	-13	-2	6	-1	3
CCCCCCc1c(C)c2ccc(OCC(=O)N[C@@H](Cc3ccccc3)C(=O)O)cc2oc1=O	-1	6	-8	.	-15	32*
COc1ccccc1OCCOc1ccc(/C=C2/C(=N)N3OC(C)=CC3=NC2=O)cc1OC	.	9	-6	287*	.	.
C[C@@H]1CCCCO[C@H](CN(C)Cc2ccc(C(F)(F)F)cc2)[C@H](C)CN([C@H](C)CO)C(=O)c2cc(N(C)C)ccc2O1	35*	2	5	-15	-3	1
C[C@H](CO)N1C[C@H](C)[C@@H](CN(C)Cc2ccc(Oc3ccccc3)cc2)Oc2ccc(NC(=O)CCCN(C)C)cc2CC1=O	?	15	-2	19	57*	3
C[C@@H]1CCCCO[C@H](CN(C)Cc2ccc(C(F)(F)F)cc2)[C@@H](C)CN([C@@H](C)CO)C(=O)c2cc(N(C)C)ccc2O1	6	0	-12	0	2	0
CCC(=O)N1[C@H](C(=O)N2CCc3ccccc3C2)[C@@H](CO)[C@@H]2Cn3c(cccc3=O)[C@@H]21	-2	3	.	16	-9	0
COc1cc(C(CCN2CCOCC2)c2c(OC)cc(OC)c3c2OC(=O)CC3c2ccc(N(C)C)cc2)cc(OC)c1OC (stereo not drawn)	49*	3	-3	-29	-8	4
CN1C(=O)/C(=C/c2ccccc2OCc2ccc(F)cc2)N(C)C1=S	16	4	-7	.	-9	3
Cc1ccc2c(c1)cc(CN(Cc1ccco1)C(=O)N1CCOCC1)c1nnnn12	2	1	-1	17	-5	.
CCCNC(=O)N1C[C@@H](C)[C@H](OC)CN(C)C(=O)c2ccc(NC(C)=O)cc2OC[C@H]1C	-4	.	.	7	-5	0
O=c1[nH][nH]c2c1C(c1ccc(Cl)c(Cl)c1)OC(CCc1ccccc1)C2 (stereo not drawn)	0	.	.	56*	-9	-5
CO[C@H]1CN(C)C(=O)c2ccc(NC(=O)Nc3cc(Cl)cc(Cl)c3)cc2OC[C@H](C)NC[C@@H]1C	13	.	0	-24	37	-1
COc1ccccc1-c1ccc(C2[C@@H]3CN(S(=O)(=O)c4ccc(F)cc4)C[C@H]2N3)cc1 (stereo partly drawn)	1	.	-18	-4	61*!	2
Cc1cc(/C=N/N2CCN(C)CC2)c(C)n1-c1ccc(Cl)cc1	48*	10	14	4	18	3
CC(NC(=O)/C(C#N)=C/c1ccc(OCC(=O)O)cc1)c1ccccc1 (stereo not drawn)	3	3	.	4	-7	35*
O=C(Nc1ccccc1)C1=C[C@@H](c2ccc3c(c2)Cc2ccccc2-3)C[C@@H](OCCCCO)O1	7	11	.	.	52*	3
COc1ccc(NC(=O)Nc2ccc3c(c2)C(=O)N([C@@H](C)CO)C[C@@H](C)[C@H](CN(C)C(=O)CCCN(C)C)OCCCC[C@@H](C)O3)cc1	8	9	-2	40	26	0
CCCCc1c(-c2ccccc2OC)ncn1Cc1ccccc1C	10	.	.	186*	-2	2
CC(C)c1cn(CC[C@@H]2CC[C@H](NC(=O)C3CCCC3)[C@@H](CO)O2)nn1	-4	-10	6	11	-9	0
O=C(Nc1ccccc1)c1cc(N2CCOCC2)nc2ccccc12	.	4	-18	.	.	.
O=S(=O)(c1ccc(-c2ccccc2)cc1)N1[C@@H]2CNC[C@H]1C2c1ccc(-c2cccnc2)cc1 (stereo partly drawn)	-3	.	-1	10	66*	0
CN(C)CCNc1ncnc2oc(-c3ccccc3)c(-c3ccccc3)c12	16	38	-15	53*	21	2
SMILES	AF4-AF9 inh	RAD54 branch	PGC1a acetyl inh	GSIS activator	RAD52 anneal inh	ERAP1 inh
COc1ccc(CN(C)C[C@H]2OCCCC[C@@H](C)Oc3ccc(NC(=O)NC(C)C)cc3C(=O)N([C@@H](C)CO)C[C@H]2C)cc1	.	.	2	2	.	.
CCCn1cnc2cc(NCc3ccccn3)ccc21	43*	5	1	.	1	1
C[C@@H]1CN([C@H](C)CO)C(=O)c2cc(NC(=O)Cc3ccccc3)ccc2O[C@@H](C)CCCCO[C@H]1CN(C)S(=O)(=O)c1ccc(Cl)cc1	1	-1	-20	-12	2	4
COc1cc2cc(-c3ccc(O)cc3O)nc(C)c2cc1OC	-6	36	-29	21	-3	1
C[C@@H](O)C#Cc1cnc2c(c1)C(=O)N([C@@H](C)CO)C[C@H](C)[C@@H](CN(C)CC1CCOCC1)O2	-2	7	5	8	-16	-7
Nc1nn(-c2ccccc2)nc1C(=O)OCc1ccccc1	1	-9	72*	0	-25	-1
Fc1cccc(CN2C[C@@H]3N[C@H](C2)C3c2ccc(/C=C/c3ccccc3)cc2)c1 (stereo partly drawn)	.	.	-15	471*!	.	.
CCC(=O)Nc1ccc2c(c1)C(=O)N(C)C[C@@H](OC)[C@H](C)CN(Cc1ccccc1F)[C@H](C)CO2	7	-2	9	-21	-10	4
COc1ccccc1NC(=O)N1CC[C@@H]2[C@H]1c1cc(C#Cc3ccc(F)cc3)ccc1N(C)[C@@H]2CO	-3	6	-4	13	70*	1
C[C@H](CO)N1C[C@H](C)[C@@H](CN(C)S(=O)(=O)c2cccs2)Oc2ccc(NC(=O)CCCCCC(=O)Nc3ccccc3N)cc2CC1=O	.	0	3	9	.	.
C[C@H](CO)N1C[C@H](C)[C@@H](CN(C)C(=O)Nc2ccccc2)OCCCC[C@H](C)Oc2ccc(NC(=O)Nc3ccc(C(F)(F)F)cc3)cc2C1=O	.	.	.	1	.	.
COC(=O)C1=C(C)N(Cc2ccc(C(F)(F)F)cc2)C(=NCc2ccccc2)NC1c1ccccc1 (stereo not drawn)	11	.	.	949*	-8	4
COc1ccccc1/C=N/Nc1cc(C)nc(N2CCOCC2)n1	2	1	-4	.	-3	1
Fc1ccc(-c2cc(C(F)(F)F)nc(-n3cccn3)n2)cc1	0	3	11	37	3	1
C(=C\c1ccc(C2[C@@H]3CN(Cc4nccs4)C[C@H]2N3)cc1)/c1ccccc1 (stereo partly drawn)	.	.	2	132*!	.	.
CC(C)(C)c1ccc(-n2nc(C#N)c(Cl)cc2=O)cc1	4	.	82*	-3	-4	2
CC1=C/C(=C(/c2cc(C)c(O)c(Br)c2)c2ccccc2S(=O)(=O)O)C=C(Br)C1=O	47*	-3	.	-11	-41	2
COc1ccc(OC)c2c1C(=O)c1ccccc1C2=O	.	.	.	34	.	.
COc1ccc(CCC(=O)OCC(=O)Nc2ccc3[nH]c(=O)[nH]c3c2)cc1	-1	.	.	45*	-8	-3
O=C(C(=O)N(C1CCCCC1)C1CCCCC1)c1ccccc1	4	.	.	73*	-12	-3
CO[C@H]1CN(C)C(=O)c2cc(NC(=O)c3ccccc3F)ccc2OC[C@@H](C)N(C(C)=O)C[C@@H]1C	-1	-8	130*	16	7	-8
O=c1[nH]c(/C=C/c2ccc(OC(F)F)cc2)nc2c1cnn2-c1ccccc1	.	.	.	85*	.	.
C[C@@H]1CN([C@H](C)CO)C(=O)c2cc(NC(=O)Nc3ccc(F)cc3)ccc2O[C@@H]1CN(C)Cc1ccccc1	-7	6	-12	-7	7	-5

Screens (PubChem BioAssay)
